This note sets out measurements from PubChem BioAssay AID1004 (SRMLSC, 2008).

Activity calls are given as the source filed them.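 Rule for the calls: active = viability at 10 µM of 29.74% or lower, 3 SD below the compound median; inactive = the rest.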

This experiment is described as follows: viability of HCT116 lacking mutant beta-catenin – cell-based, DP diverse set, validation, pilot screen (AID 1004). Conditions: HCT116 (mutant beta-catenin deleted) viability, CellTiter-Glo, 60 h; at 10 µM; active compounds read low. (In ATP-based viability assays light output follows the ATP content of the culture.)
Broadly, the viability is a read-out of living cells in per cent, often relative to untreated cells. As for `CCC(C)C(O)C(C)C(=O)C(C)/C=C(\C)CC(C)C1OC(=O)C1CC` (stereo not given), the viability is 107% (inactive).
For `COC(=O)c1cc2c(s1)-c1ccccc1OC2`, the viability was 98% (inactive).
The same measure for `Nc1ccn([C@H]2CC[C@@H](CO)O2)c(=O)n1`: 102% (inactive); for `CCC[C@@H]1C[C@@H](C(=O)NC(C(C)Cl)[C@H]2O[C@H](SC)[C@H](O)[C@@H](O)[C@H]2O)N(C)C1` (stereo not given in full): 95.6% (inactive); for `Nc1c2c(nc3ccccc13)CCCC2`: 99.8% (inactive).
Turning to `COc1ccc(-c2cc(C(=O)O)no2)cc1`, the viability was 99.2% (inactive).
The same measure for `C[C@@H]1C(=O)O[C@@H]2CC34C5CC(C(C)(C)C)[C@]36C(O)C(=O)O[C@@H]6O[C@@]4(C(=O)O5)[C@@]12O` (stereo not given in full): 72.1% (inactive); for `Cc1cc(CC(=O)O)n(C)c1C(=O)c1ccc(Cl)cc1`: 98.7% (inactive); for `CCCC[C@@H](C=O)NC(=O)[C@H](CC(C)C)NC(=O)[C@H](CC(C)C)NC(C)=O`: 8.45% (active).
The same measure for `Cc1cc2c(C(C)C)c(O)c(O)c(C=O)c2c(O)c1-c1c(C)cc2c(C(C)C)c(O)c(O)c(C=O)c2c1O`: 28.5% (active).
The same measure for `COc1ccc(C2CNC(=O)C2)cc1OC1CCCC1` (stereo not given): 99.4% (inactive); for `CC(=O)[C@H]1[C@H](C#N)CC2C3CC=C4C[C@@H](O)CCC4(C)C3CCC21C` (stereo not given in full): 98.1% (inactive).
For the molecule `Cc1c(C)c2c(c(C)c1O)CCC(C)(COc1ccc(CC3SC(=O)NC3=O)cc1)O2` (stereo not given), the viability is 92% (inactive).
The same measure for `O=C1OC(c2cc(I)c(O)c(I)c2)(c2cc(I)c(O)c(I)c2)c2ccccc21`: 97.5% (inactive); for `O=c1c(O)c(-c2ccc(O)c(O)c2)oc2cc(O)cc(O)c12`: 93% (inactive); for `COc1ccc(CC(N)C(=O)N[C@H]2[C@@H](O)[C@H](n3cnc4c(N(C)C)ncnc43)O[C@@H]2CO)cc1` (stereo not given in full): 7.16% (active).
The same measure for `NCC(=O)N[C@@H](CCCN=C(N)N)C(=O)NCC(=O)N[C@@H](CC(=O)O)C(=O)N[C@@H](CC(N)=O)C(=O)N1CC[C@@H](C(=O)O)C1`: 95.6% (inactive); for `COc1cc([C@@H]2c3cc4c(cc3[C@H](O)[C@H]3COC(=O)[C@H]23)OCO4)cc(OC)c1OC`: 37.4% (inactive).
With `C/C=C1/C2C=C(C)CC1(N)c1ccc(=O)[nH]c1C2` (stereo not given), the viability was 106% (inactive).
In the case of `CNCCC(Oc1ccc(C(F)(F)F)cc1)c1ccccc1` (stereo not given), the viability is 94.1% (inactive).
Regarding `COc1ccc2cc1Oc1ccc(cc1)C[C@H]1c3c(cc4c(c3Oc3cc5c(cc3OC)CCN(C)[C@@H]5C2)OCO4)CCN1C`, the viability is 66.6% (inactive).
Take `C[C@@]12C=Cc3occc3C1CC[C@@]13C[C@@H](CCC12)[C@@](O)(CO)C3` (stereo not given in full): the viability is 94.3% (inactive).
The same measure for `O=C1CCC(N2C(=O)c3ccccc3C2=O)C(=O)N1` (stereo not given): 96.1% (inactive); for `C=C(C)[C@H]1CC=C(CO)CC1`: 99.5% (inactive).
Take `CCC(C)CCCCC(=O)N[C@@H](CCN)C(=O)N[C@H](C(=O)N[C@@H](CCN)C(=O)N[C@H]1CCNC(=O)C([C@@H](C)O)NC(=O)[C@@H](CCN)NC(=O)[C@H](CCN)NC(=O)[C@H](CC(C)C)NC(=O)[C@@H](CC(C)C)NC(=O)[C@H](CCN)NC1=O)[C@@H](C)O` (stereo not given in full): the viability was 94.3% (inactive).
In the case of `CSc1ccc(/C=C2/C(C)=C(CC(=O)O)c3cc(F)ccc32)cc1`, the viability was 96% (inactive).
For the molecule `O=C(c1ccc(OCCN2CCCCC2)cc1)c1c(-c2ccc(O)cc2)sc2cc(O)ccc12`, the viability is 86.1% (inactive).
With `CC(=O)N1CCN(c2ccc(OC[C@H]3CO[C@](Cn4ccnc4)(c4ccc(Cl)cc4Cl)O3)cc2)CC1`, the viability is 76.8% (inactive).
On to `COc1ccc(CCN(C)CCCC(C#N)(c2ccc(OC)c(OC)c2)C(C)C)cc1OC` (stereo not given), for which the viability was 88.8% (inactive).
The same measure for `Clc1ccc2ncnc(NCc3ccc4c(c3)OCO4)c2c1`: 95.8% (inactive).
